{"source": "PubChem BioAssay AID1117282", "about": "(The Scripps Research Institute Molecular Screening Center, 2014)", "note": "The list shows a part of the results. Unmarked numbers belong to inactive results. The source made the active and inactive calls.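 How the source made its calls: active means mean inhibition across replicates above a set limit taken from the earlier primary screen (cut at about 11% in these data); inactive means the rest.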"}
{"target": "RNA-editing ligase 1, mitochondrial (Trypanosoma brucei brucei) (UniProt P86926)", "sequence (P86926 whole entry, looked up)": "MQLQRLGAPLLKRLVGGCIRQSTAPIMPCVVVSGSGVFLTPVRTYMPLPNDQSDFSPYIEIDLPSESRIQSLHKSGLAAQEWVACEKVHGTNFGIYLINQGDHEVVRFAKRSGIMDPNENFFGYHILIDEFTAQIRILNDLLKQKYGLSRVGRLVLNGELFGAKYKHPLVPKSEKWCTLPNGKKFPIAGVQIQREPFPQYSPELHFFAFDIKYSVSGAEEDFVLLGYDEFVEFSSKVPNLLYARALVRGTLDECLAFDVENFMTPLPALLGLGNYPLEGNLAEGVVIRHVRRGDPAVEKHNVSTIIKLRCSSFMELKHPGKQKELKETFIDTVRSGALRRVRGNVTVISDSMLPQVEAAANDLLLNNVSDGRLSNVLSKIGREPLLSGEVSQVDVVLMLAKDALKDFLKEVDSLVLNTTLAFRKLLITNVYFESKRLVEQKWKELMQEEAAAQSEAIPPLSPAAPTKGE", "assay": "T. brucei editing ligase REL1 blockade – biochemical, FRET fluorescence, triplicate, confirmation (AID 1117282);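 further: 0% = REL1 with substrate and DMSO and 100% = REL1 plus control inhibitor NSC42067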", "conditions": "TbREL1 RNA ligation, at 9.66 µM, stronger effect = higher value"}
{"smiles": "COc1cc(NC(=O)CCS(=O)(=O)c2ccc3c(c2)oc(=O)n3C)cc(OC)c1", "inhibition": "2.33%"}
{"smiles": "CCCCCn1c(=O)[nH]c2cc(C(=O)NCCCN3CCCCC3C)ccc2c1=O", "note": "(centres undefined)", "inhibition": "7.94%"}
{"smiles": "CC(C)Cn1c(N)c(C(=O)NCc2cccs2)c2nc3ccccc3nc21", "inhibition": "6.35%"}
{"smiles": "O=C(Nc1nc(-c2ccco2)c(-c2ccco2)s1)c1ccco1", "inhibition": "6.13%"}
{"smiles": "Nc1ccc2nc3c(=O)[nH]c(=S)[nH]c3nc2c1", "inhibition": "14.2% (active)"}
{"smiles": "O=C(NCc1ccccc1)[C@@H]1CSC2c3ccccc3C(=O)N21", "note": "(some centres undefined)", "inhibition": "3.84%"}
{"smiles": "COc1cc(/C=C/C(=O)n2cnc3ccccc32)cc(OC)c1OC", "inhibition": "2.66%"}
{"smiles": "COc1ccc(C(C(=O)Nc2c(C)cccc2C)N2CCN(c3ccc(C)cc3)CC2)cc1", "note": "(centres undefined)", "inhibition": "-1.79%"}
{"smiles": "Cc1nnsc1C(=O)Nc1cccc(Cl)c1C", "inhibition": "2.09%"}
{"smiles": "CN1CCN(/N=C2/C(=O)Nc3ccc([N+](=O)[O-])cc32)CC1", "inhibition": "3.63%"}
{"smiles": "COC(=O)C1=C(C)N(Cc2cccc(C(F)(F)F)c2)C(=NCc2cccc(C(F)(F)F)c2)NC1c1ccccc1C(F)(F)F", "note": "(centres undefined)", "inhibition": "19.9% (active)"}
{"smiles": "CC1(C)CC(N2CCN(C(c3ccccc3)c3ccccc3)CC2)=CC(=[N+]2CCCCC2)C1", "inhibition": "16.7% (active)"}
{"smiles": "CNc1nc(Nc2ccc(C)c(Cl)c2)nc(N)c1[N+](=O)[O-]", "inhibition": "9.65%"}
{"smiles": "CC[C@@H](C)[C@@H]1CN([C@@H](C)CN2CCC[C@H]2CN2C(N)=NC[C@H]2C(C)C)C(=N)N1CCc1ccc(Cl)c(Cl)c1", "inhibition": "13.3% (active)"}
{"smiles": "COC(=O)C1=C(C)N(Cc2cccc(C(F)(F)F)c2)C(=NCc2ccccc2)NC1c1ccccc1C(F)(F)F", "note": "(centres undefined)", "inhibition": "21.2% (active)"}
{"smiles": "COCc1c(N)c(C)nc(Cl)c1C#N", "inhibition": "7.44%"}
{"smiles": "O=C(Nc1cccc(F)c1)NC1CCCCCCC1", "inhibition": "4.12%"}
{"smiles": "C=CCn1c(=S)[nH]c2scc(-c3ccco3)c2c1=O", "inhibition": "13.8% (active)"}
{"smiles": "COc1c(O)cc2oc(-c3ccc(O)c(O)c3)cc(=O)c2c1O", "inhibition": "12.7% (active)"}
